Bioassay records as filed in PubChem.
This is a sample that favours compounds with a hit; in the whole collection about 3.6% have one here.
GPR32 ag: activates human resolvin D1 receptor GPR32; O75388; CHO-K1 GPR32 beta-arrestin PathHunter luminescence, 90 min; zero percent set by DMSO-only wells; activation, % at 76.9 µM; 48,000 compounds, 2.5% hits;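 active = activation of at least 60% and not above a set upper limit, about 1 call in 100 departs from these limits; inconclusive = activation of 40% to 60%, or above that upper limit; inactive = activation under 40%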; also: 0% is about no effect
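Using DMSO wells as EC0, agonist-induced signal was taken as chemiluminescence from beta-Gal reconstituted upon beta-arrestin recruitment to GPR32 in CHO-K1 cells after 90 min compound treatment.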
GALK inh: GALK (human) enzyme inhibition; P51570; recombinant GALK, Kinase-Glo ATP luminescence, 1 h; Potency, µM (highest dose often 57.5 µM), for the others: top-dose activity, negative = inhibition, actives largely listed as inhibitors; 44,000 tested, under 10 active; AID 1347072;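 also: plate controls were full GALK reaction for no effect and reaction lacking GALK for full effect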
Target sequence (P51570 whole entry, looked up): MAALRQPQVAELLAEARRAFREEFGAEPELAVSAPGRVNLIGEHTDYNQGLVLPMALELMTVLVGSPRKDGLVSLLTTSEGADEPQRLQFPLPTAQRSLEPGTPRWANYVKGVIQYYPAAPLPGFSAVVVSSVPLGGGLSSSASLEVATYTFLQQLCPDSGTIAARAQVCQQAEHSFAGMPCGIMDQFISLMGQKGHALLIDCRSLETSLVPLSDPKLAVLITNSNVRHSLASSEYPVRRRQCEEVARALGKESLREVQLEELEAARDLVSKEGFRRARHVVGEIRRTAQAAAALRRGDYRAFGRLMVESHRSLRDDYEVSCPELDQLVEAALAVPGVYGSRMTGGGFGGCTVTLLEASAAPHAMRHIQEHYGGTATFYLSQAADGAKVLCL
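5 nM GALK; 35 uM ATP; 100 uM D-galactose; 20 mM HEPES pH 8.0, 5 mM MgCl2, 60 mM NaCl, 1 mM DTT, 0.01% BSA; 1 h RT; Kinase-Glo Plus luminescence.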
GALC G270D up: raises human GALC G270D mutant activity in cells; Potency, µM (top dose mostly 57.5 µM), usual class: activators; 45,000 compounds, 0.1% hits; 145M-Twi-hGALC-G270D cells, HMU-beta-Gal fluorescence, 48 h; also: potency is read from the fitted curve at half-maximal effect; 0% is about no effect; nearly all actives have a fitted effect of over 65% in size
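qHTS, 1536-well; 145M-Twi-hGALC-G270D cells (WT line also made) in DMEM/F12 + 10% FBS; compound incubation on live cells; HMU-β-gal 0.1 mM final, pH 5.2, NaTC; carbonate stop; fluorescence increase = enhanced residual activity.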
B2AR arrestin ag: ADRB2 beta-arrestin recruitment | Potency, µM (highest dose often 46.1 µM), actives largely listed as activators | P07550 | 44,000 tested, under 10 active | HTLA Tango cells, beta-arrestin recruitment, luciferase luminescence, 18 h;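 also: potency is read from the fitted curve at half-maximal effect; 0% = DMSO and full agonism = EC100 isoproterenol or metaproterenol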
Target sequence (P07550 whole entry, looked up): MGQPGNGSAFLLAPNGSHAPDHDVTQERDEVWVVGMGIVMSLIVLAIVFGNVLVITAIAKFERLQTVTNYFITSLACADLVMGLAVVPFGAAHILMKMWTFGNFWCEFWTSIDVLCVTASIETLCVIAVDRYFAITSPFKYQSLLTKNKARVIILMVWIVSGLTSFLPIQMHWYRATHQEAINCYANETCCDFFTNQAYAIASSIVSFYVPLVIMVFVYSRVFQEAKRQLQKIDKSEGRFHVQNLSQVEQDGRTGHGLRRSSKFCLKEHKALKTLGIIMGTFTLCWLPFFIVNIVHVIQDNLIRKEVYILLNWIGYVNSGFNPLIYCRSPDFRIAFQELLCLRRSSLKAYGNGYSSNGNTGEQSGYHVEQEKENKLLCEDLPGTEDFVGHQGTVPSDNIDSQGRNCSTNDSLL
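Ligand-induced beta-arrestin recruitment to recombinant beta2-AR is measured via a tTA-driven luciferase reporter in Tango cells after 18 hr compound exposure at 37 degrees C. Concentrations span up to 46 microM.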
NTMT1 inhibitor: inhibitors of human N-terminal methyltransferase NTMT1; NTMT1 MTase-Glo SAH luminescence, purified enzyme; Q9BV86; 59,000 compounds, 2.5% hits; Potency, µM (titrated, usually from 114 µM), for the others: at the highest dose activity change, negative = inhibition, usual class: inhibitors;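 also: potency is read from the fitted curve at half-maximal effect; plate controls were DMSO vehicle for no effect and no enzyme for full effect; nearly all actives have a fitted effect of over 65% in size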
NNMT counter: counter-screen for NTMT1 inhibitors: human NNMT inhibition; 120 compounds, 10% hits; shares compounds with NTMT1 inhibitor; Potency, µM (doses to about 57.1 µM), for the others: top-dose activity, negative = inhibition, actives largely listed as inhibitors; NNMT MTase-Glo luminescence, SAH detection
Numbers without * were called inactive; i = inactive; ? = inconclusive; nt = no result given; ! = a repeat was not active; [ ] = remark or other dose. Unless noted, calls follow the shape of the dose curve; as a rule, active = well fitted curve in the direction sought with a large enough effect; inconclusive = small, poorly fitted or top-dose-only effect, or another doubt; inactive = no such curve, though single readings can be large; an effect the other way counts as inactive or inconclusive.

SMILES	GPR32 ag	GALK inh	GALC G270D up	B2AR arrestin ag	NTMT1 inhibitor	others
Cc1cccc(-n2nc(C)c3c2NC(=O)CSC3c2ccccc2Cl)c1 (stereo not given)	63*	2%	i	i	4%
C=C1C(=O)CC2OC2(C)CC2OC(=O)C(=C)C2C(O)C1OC(=O)/C(C)=C\C (stereo not given)	nt	nt	nt	nt	-7%[29.8 µM]
COc1ccc2c(c1OC)CN1CCc3cc4c(cc3C1C2)OCO4 (stereo not given)	68*	nt	i	nt	-1%
CN1C[C@H](CNC(=O)OCc2ccccc2)C[C@@H]2c3cccc4c3c(cn4C)C[C@H]21	80*!	nt	i	nt	-18%[57.5 µM]
C[C@]12C/C(=C/O)C(=O)C[C@@H]1CC[C@@H]1[C@@H]2CC[C@@]2(C)[C@H]1CC[C@]2(C)O	89*	nt	i	nt	?
Cc1cccc(-c2nc(CN3C(=O)CN=C(c4ccccc4)c4ccccc43)c(C)o2)c1	63*	-3%	i	i	-3%
CC[C@]1(O)CC[C@H]2[C@@H]3CCC4=CCCC[C@@H]4[C@H]3CC[C@@]21C	?	nt	i	nt	13µM*
ClC1=C(Cl)[C@]2(Cl)[C@@H]3[C@@H]4C[C@@H]([C@H]5O[C@@H]45)[C@@H]3[C@@]1(Cl)C2(Cl)Cl	113*	nt	i	nt	32%
C[C@]12CC[C@@H]3c4ccc(OC(=O)N(CCCl)CCCl)cc4CC[C@H]3[C@@H]1CC[C@@H]2O	0	nt	i	nt	22µM*
CN1CCc2cc3c(cc2C1C1OC(=O)c2c1ccc1c2OCO1)OCO3 (stereo not given)	nt	nt	nt	nt	-5%[29.8 µM]
COc1ccc(C23CCC(=O)C=C2N(C)CC3)cc1OC (stereo not given)	nt	nt	nt	nt	2%[57.5 µM]
CC(N[C@H]1C[C@@H]1c1ccccc1)c1ccc2c(c1)OCCO2 (stereo not given in full)	nt	nt	nt	nt	-8%
COC1CC(OC2CCC3(C)C(=CCC4C3CCC3(C)C(C(C)OC5OC(COC6OC(CO)C(O)C(O)C6O)C(O)C(O)C5O)CCC43O)C2)OC(C)C1OC1OC(C)C(O)C(OC)C1O (stereo not given)	nt	nt	nt	nt	8%[12.6 µM]
Cc1ccccc1-c1nc(CN2C(=O)CN=C(c3ccccc3)c3ccccc32)c(C)o1	-20	-11%	i	i	4%
CCOC(=O)c1ccc(NC(=O)c2sc3nc4c(cc3c2N)N2CCC4CC2)cc1	20	-2%	14µM*	i	-11%
C[C@]12CC[C@@H](O[C@@H]3O[C@H](CO)[C@@H](O)[C@H](O)[C@H]3O)C[C@@]1(O)CCC1C2CC[C@]2(C)[C@@H](C3=CC(=O)OC3)CC[C@]12O (stereo not given in full)	nt	nt	nt	nt	7%[29.8 µM]
CCOc1ccc(CCNC(=O)c2cc3ccccc3n2CCN2CCOCC2)cc1OCC	nt	nt	nt	nt	1%
C[C@@]12OC(=O)[C@]1([C@@H](O)[C@@H]1C=CCCC1)NC(=O)[C@@H]2CCCl	nt	nt	nt	nt	-15%
CC1CCCC(=O)CCC/C=C/c2cc(O)cc(O)c2C(=O)O1 (stereo not given)	nt	nt	nt	nt	7.9µM*	NNMT counter=?
CC1Oc2cc3c(-c4c(O)cc(O)c5c(O)c6c(cc45)OC(C)C(C)C6=O)c(O)cc(O)c3c(O)c2C(=O)C1C (stereo not given)	nt	nt	nt	nt	18µM*
N#Cc1cc2c(nc1SCC(=O)Nc1cccc(F)c1)C1CCN2CC1	68*	0%	i	?	0%
c1ccc(C2(c3ccccc3)OC[C@@H]([C@H]3CCCCN3)O2)cc1	nt	nt	nt	nt	3%[57.5 µM]
[Cl][In]([Cl])[Cl]	33	nt	i	nt	3.2µM*
CC[C@@H](CO)NC(=O)[C@@H]1C=C2c3cccc4c3c(cn4C)C[C@H]2N(C)C1	0	nt	i	nt	-25%[57.5 µM]
Cc1c(N)nc([C@H](CC(N)=O)NC[C@@H](N)C(N)=O)nc1C(=O)N[C@H](C(=O)N[C@@H](C)[C@H](O)[C@@H](C)C(=O)N[C@@H](C(=O)NCCc1nc(-c2nc(C(=O)NCCC[S+](C)C)cs2)cs1)[C@@H](C)O)C(O[C@H]1O[C@H](CO)[C@H](O)[C@@H](O)[C@H]1O[C@H]1O[C@H](CO)[C@@H](O)[C@H](OC(N)=O)[C@@H]1O)c1cnc[nH]1 (stereo not given in full)	nt	nt	nt	nt	26%[57.5 µM]
SMILES	GPR32 ag	GALK inh	GALC G270D up	B2AR arrestin ag	NTMT1 inhibitor	others
Cc1ccc([N+](=O)[O-])[c]2c1[O][Hg]2	26	nt	i	nt	0.89µM*
CCOc1ccc(CCNC(=O)c2cc3cccnc3n2Cc2cccc(C)c2)cc1OCC	nt	nt	nt	nt	10%
CCN1C[C@]2(COC)[C@H](O)C[C@H](OC)[C@]34[C@@H]5C[C@]6(O)[C@H](OC(=O)c7ccccc7)[C@@H]5[C@@](O)([C@H]([C@H](OC)[C@H]23)[C@@H]14)[C@@H](O)[C@@H]6OC	nt	nt	nt	nt	-15%[29.8 µM]
Nc1ccccc1	-1	nt	i	nt	20µM*
CCc1ccc(NC(=O)Cn2c(=O)oc3cc(S(=O)(=O)NCc4ccccc4)ccc32)cc1	73*	-3%	i[11.5 µM]	i	3%
CCCCCCC(C)(C)c1cc(O)c2c(c1)OC(C)(C)C1CC=C(CO)C[C@H]21 (stereo not given in full)	nt	nt	nt	nt	2%
COc1ccc(Cc2nccc3cc(OC)c(OC)cc23)cc1OC	119*!	nt	i	nt	-5%
Cc1c(P(=S)(c2ccccc2)c2ccccc2)[n+]2ccccc2n1C	nt	nt	nt	nt	16µM*!
COc1ccc2c(c[n+](C)c3c4cc5c(cc4ccc23)OCO5)c1OC	66*	nt	nt	nt	5%
CCOC(=O)c1c(C(C#N)=CN)c2ccc(Cl)c(Cl)c2n1C	nt	nt	nt	nt	79µM*
CC[C@H]1C[C@H]2[C@@H]3CCC4=CC(=O)CC[C@@H]4[C@H]3CC[C@]2(C)[C@H]1O	19	nt	i	nt	?
O=c1oc2ccccc2c(O)c1C(CC(O)c1ccc(-c2ccc(Br)cc2)cc1)c1ccccc1 (stereo not given)	82*	nt	i	nt	89µM*
Cn1c(/C=C/CO)c(CO)c2c1C(=O)C=C(N1CC1)C2=O	nt	nt	nt	nt	-11%
COC[C@]12CN(C)C3C4[C@H](OC)[C@H]1C3(C(OC)C[C@H]2O)[C@H]1C[C@@]2(O)[C@H](OC(=O)c3ccccc3)[C@@H]1[C@]4(O)[C@@H](O)[C@@H]2OC (stereo not given in full)	nt	nt	nt	nt	-16%[57.5 µM]
Nc1ccc(N)cc1	-65	nt	i	nt	?
Cc1c(C(c2ccc(F)cc2)c2c(O)c3ccccc3oc2=O)c(=O)n(-c2ccccc2)n1C (stereo not given)	7	-1%	i	i	9%
O=C1OC(c2ccc(O)c(S(=O)(=O)O)c2)(c2ccc(O)c(S(=O)(=O)O)c2)c2c(Br)c(Br)c(Br)c(Br)c21	-6	nt	i	nt	79µM*
COc1ccc(CN(C(=O)[C@@H](N)Cc2c(C)cc(C(N)=O)cc2C)[C@@H](C)c2ncc(-c3ccccc3)[nH]2)cc1C(=O)O	nt	nt	nt	nt	-2%[57.5 µM]
CC1(C)C(=O)N(c2ccc(C#N)c(C(F)(F)F)c2)C(=S)N1c1ccc(C(N)=O)c(F)c1	nt	nt	nt	nt	5%[57.5 µM]
CCN(CC)C(=O)N[C@@H]1C=C2c3cccc4[nH]cc(c34)C[C@@H]2N(C)C1	64*	nt	i	nt	-13%[57.5 µM]
CCOC(=O)Nc1ccc(NCc2c(C)cc(C)cc2C)cc1N	nt	nt	nt	nt	-6%[57.5 µM]
